The target of test [1] is Lysosomal acid glucosylceramidase (Homo sapiens) (UniProt P04062). As to the kind of experiment: Glucocerebrosidase-p2 (AID 348; in the data active = potency below about 10 µM; note: potency is the fitted concentration of half-maximal effect). Conditions: purified GBA, blue fluorogenic substrate, 40 min. In outline: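 Normal human glucocerebrosidase (0.2 nM) with blue fluorogenic substrate (80 uM final) in citrate/phosphate pH 5.9 with 10mM sodium taurocholate, 0.01% tween-20; 40 min RT, NaOH/glycine stop; fluorescence Ex 365/Em 440; AC50 from a titration from 0.6 nM upwards.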

The nature of test [2]: AP1 Signaling Pathway (AID 357).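 Note: ME-180 reporter cells stimulated with EGF at its EC50 level; % is set by controls: 0 for no effect and ±100 for the full control effect.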 The following applies: ME-180 AP-1-bla reporter, EGF-induced, beta-lactamase ratio, 5 h; at 7.69 µM (top of the series) unless noted. The essentials:
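AP-1-bla ME-180 cells, Opti-MEM + 0.5% dialyzed FBS, plated overnight 37 °C. Cpd titration + EC50 EGF, 5 h 37 °C. CCF4 2.5 h RT; ex 405, em 460/530 ratio → %activity, AC50.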

The target in test [3] is Cytochrome P450 1A2 (Homo sapiens) (UniProt P05177). The test can be described thus: p450-cyp1a2 (AID 410; calls by dose curve; note: potency is the fitted concentration of half-maximal effect;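 for activity change, negative = inhibition: -100% = full effect of reference inhibitor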). Conditions: recombinant CYP1A2, luciferin-ME demethylation, luminescence; series mostly up to 11.4 µM. In outline: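 Read-out is luminescence from luciferin produced by CYP1A2 demethylation of Luciferin-ME (100uM, at Km). Detection reagent stopped the 60 min NADPH-dependent reaction; signals were normalized to 57 uM furafylline.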

Test [4] can be described thus: Stat Signaling Pathway (AID 446).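 Note: ME-180 cervical cancer cells given 40 pM IL-6 alongside compound; SIE-controlled beta-lactamase reporter measured as 460/530 nm FRET emission ratio; % is set by controls: 0 for no effect and ±100 for the full control effect.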 The following applies: ME-180 (cervical carcinoma) SIE beta-lactamase reporter, IL-6 stimulated, 5 h; at 7.69 µM (top of the series) unless noted. In outline:
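Emission at 460 and 530 nm (excitation 405 nm) reports SIE-controlled beta-lactamase in ME-180 cells. Cells received compound with 40 pM IL-6 for 5 hrs at 37 C; data scaled between 300 pM IL-6 and 125 nM JAK-inhibitor controls.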

For test [5], the target named is Glucocorticoid receptor (Homo sapiens) (UniProt P04150). The test can be described thus: GR-GFP Redistribution (AID 450;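 active = compounds whose dose series gives a full or clear partial fitted curve of increased nuclear translocation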; note: potency is the fitted concentration of half-maximal effect). The following applies: U2OS GR-GFP nuclear translocation, laser cytometry, 2 h.
Test [6] has the same target. The test can be described thus: GR-EFC Redistribution (AID 451; calls by dose curve; note: potency is the fitted concentration of half-maximal effect). The following applies: CHO-K1 GR-EFC translocation, beta-gal luminescence, 2 h. The essentials:
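CHO-K1 cells stably expressing nuclear-localized β-gal enzyme acceptor and GR fused C-terminally to the enzyme donor fragment; ligand-driven nuclear translocation restores β-gal by complementation. Compounds titrated up to 46 uM final, 2 h at 37 °C; luminescence read.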

Test [7] deals with Mitogen-activated protein kinase 10 (Mus musculus) (UniProt Q61831). The test can be described thus: JNK3 AlphaScreen Assay (AID 530).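 Note: kinase came from lysate of stimulated human HepG2 cells; signal reports phosphorylation of biotinylated GST-cJun 1-79 at Ser73 with 10 µM ATP; % is set by controls: 0 for no effect and ±100 for the full control effect.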 The following applies: JNK3 lysate, c-Jun phosphorylation; series mostly up to 11.4 µM. In outline:
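Biotinylated GST-cJun(1-79) served as substrate for JNK3 in HepG2 lysates stimulated with IL-1beta and TNF-alpha. ATP was 10 uM final, pH 7.6. Ser73 phosphorylation was quantified by AlphaScreen (680 nm excitation).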
In general terms: In Alpha technology, singlet oxygen from a donor bead excites a nearby acceptor bead.

Test [8] deals with 3',5'-cyclic-AMP phosphodiesterase 4B (Homo sapiens) (UniProt Q07343). As to the kind of experiment: qHTS Assay for Inhibitors of PDE-IV (AID 607; active = well fitted activation curve with a large enough effect in the main read-out, with a control signal flat, not every such curve was filed as active; note: % of control where 0% means no effect). The following applies: HEK293 ACTOne CNG channel cells, membrane potential fluorescence; series mostly up to 22.9 µM. The essentials: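 The readout is membrane depolarisation from a cAMP-sensing CNG channel, detected with a potential dye at ex 535/em 590. Cells were HEK293-derived (endogenous PDE-IV) at 1000 cells/well, titrated up to 22.9 uM final.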

For test [9], the target named is Cytochrome P450 2D6 (Homo sapiens) (UniProt P10635). The test can be described thus: qHTS Assay for Inhibitors and Substrates of Cytochrome P450 2D6 (AID 891; active = well fitted curve in the direction sought with a large enough effect; an effect the other way counts as inactive or inconclusive; note: potency is the fitted concentration of half-maximal effect; nearly all actives have a fitted effect of over 60% in size). Conditions: recombinant CYP2D6, luciferin-ME EGE luminescence; series mostly up to 11.4 µM. The essentials:
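Luminescent read-out of luciferin formed by 5 nM human CYP2D6 demethylating 30 uM Luciferin-ME EGE (Km level) over 60 min at room temperature after NADPH regeneration addition. Data normalized to full inhibition by 1.43 uM quinidine.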

The target in test [10] is Cytochrome P450 2C19 (Homo sapiens) (UniProt P33261). As to the kind of experiment: qHTS Assay for Inhibitors and Substrates of Cytochrome P450 2C19 (AID 899; active = well fitted curve in the direction sought with a large enough effect; an effect the other way counts as inactive or inconclusive; note: nearly all actives have a fitted effect of over 60% in size; note: potency is the fitted concentration of half-maximal effect; for activity, negative = inhibition: % is set by controls: 0 for no effect and ±100 for the full control effect). The following applies: recombinant CYP2C19, luciferin-H EGE luminescence; series mostly up to 11.4 µM. The essentials:
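Human CYP2C19 (5nM) with Luciferin-H EGE at 10uM (its KM) in 50mM KPO4 was preincubated with compound for 10 min at 37C. NADPH regeneration started a 60 min 37C reaction. Luciferin was read by luminescence, normalized to 57uM ketoconazole.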

The target in test [11] is Cytochrome P450 3A4 (Homo sapiens) (UniProt P08684). As to the kind of experiment: qHTS Assay for Activators of Cytochrome P450 3A4 (AID 885; active = well fitted curve in the direction sought with a large enough effect; an effect the other way counts as inactive or inconclusive; note: nearly all actives have a fitted effect of over 65% in size). The following applies: recombinant CYP3A4, Luciferin-PPXE luminescence, 60 min; series mostly up to 11.4 µM. The essentials:
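Activators are scored by enhanced luminescence from CYP3A4 conversion of luciferin-PPXE (25uM, equal to KM) to luciferin, after 60 min at RT with an NADPH-regenerating system.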
(In general: Quantitative high-throughput screening tests each substance at several concentrations.)

Test [12] has the same target. The test can be described thus: qHTS Assay for Inhibitors and Substrates of Cytochrome P450 3A4 (AID 884; active = well fitted curve in the direction sought with a large enough effect; an effect the other way counts as inactive or inconclusive; note: potency is the fitted concentration of half-maximal effect; nearly all actives have a fitted effect of over 50% in size). The following applies: recombinant CYP3A4, Luciferin-PPXE luminescence; series mostly up to 57.1 µM. The essentials: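 Luminescent readout of luciferin produced by CYP3A4 (20 nM) dealkylation of Luciferin-PPXE, 25 uM (its KM). NADPH-driven reaction ran 60 min at RT after 10 min compound preincubation; data scaled to 57 uM ketoconazole as 100% inhibition.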

A number with no mark means an inactive call. Results filed as inconclusive are left out. The source made the active and inactive calls. Unless noted, calls come from the whole dose curve; as a rule, active = well fitted curve in either direction with a large enough effect (not every such curve was filed as active); inconclusive = small, poorly fitted or top-dose-only effect, or another doubt; inactive = flat fitted curve, though single readings scatter.

Chain of Cytochrome P450 3A4 (Homo sapiens) (P08684 whole entry, looked up): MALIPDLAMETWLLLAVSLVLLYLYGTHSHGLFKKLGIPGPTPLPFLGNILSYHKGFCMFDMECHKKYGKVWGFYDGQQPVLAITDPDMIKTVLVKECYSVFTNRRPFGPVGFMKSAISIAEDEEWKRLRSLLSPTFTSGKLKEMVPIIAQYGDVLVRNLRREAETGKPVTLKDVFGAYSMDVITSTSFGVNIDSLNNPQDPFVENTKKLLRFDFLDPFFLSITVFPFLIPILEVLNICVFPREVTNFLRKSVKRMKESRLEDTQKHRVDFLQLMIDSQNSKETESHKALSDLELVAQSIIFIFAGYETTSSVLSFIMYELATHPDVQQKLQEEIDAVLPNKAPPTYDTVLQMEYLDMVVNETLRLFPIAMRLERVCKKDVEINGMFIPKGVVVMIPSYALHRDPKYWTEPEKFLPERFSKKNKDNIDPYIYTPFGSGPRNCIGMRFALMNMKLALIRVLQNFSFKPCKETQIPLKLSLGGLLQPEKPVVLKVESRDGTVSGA
Chain of Cytochrome P450 2D6 (Homo sapiens) (P10635 whole entry, looked up): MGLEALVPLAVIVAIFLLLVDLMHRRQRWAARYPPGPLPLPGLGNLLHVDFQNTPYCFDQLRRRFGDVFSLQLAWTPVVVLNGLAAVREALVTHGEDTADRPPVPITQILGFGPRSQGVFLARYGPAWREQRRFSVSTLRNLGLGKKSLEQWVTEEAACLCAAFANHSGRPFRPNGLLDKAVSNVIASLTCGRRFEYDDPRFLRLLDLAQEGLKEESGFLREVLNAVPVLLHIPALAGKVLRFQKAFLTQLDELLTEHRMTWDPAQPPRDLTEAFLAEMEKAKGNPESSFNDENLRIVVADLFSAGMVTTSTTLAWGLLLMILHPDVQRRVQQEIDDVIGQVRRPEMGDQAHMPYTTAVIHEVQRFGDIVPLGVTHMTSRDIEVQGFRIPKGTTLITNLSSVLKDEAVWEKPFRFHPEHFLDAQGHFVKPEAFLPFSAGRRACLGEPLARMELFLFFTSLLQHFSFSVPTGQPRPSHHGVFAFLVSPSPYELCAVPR
Chain of 3',5'-cyclic-AMP phosphodiesterase 4B (Homo sapiens) (Q07343 whole entry, looked up): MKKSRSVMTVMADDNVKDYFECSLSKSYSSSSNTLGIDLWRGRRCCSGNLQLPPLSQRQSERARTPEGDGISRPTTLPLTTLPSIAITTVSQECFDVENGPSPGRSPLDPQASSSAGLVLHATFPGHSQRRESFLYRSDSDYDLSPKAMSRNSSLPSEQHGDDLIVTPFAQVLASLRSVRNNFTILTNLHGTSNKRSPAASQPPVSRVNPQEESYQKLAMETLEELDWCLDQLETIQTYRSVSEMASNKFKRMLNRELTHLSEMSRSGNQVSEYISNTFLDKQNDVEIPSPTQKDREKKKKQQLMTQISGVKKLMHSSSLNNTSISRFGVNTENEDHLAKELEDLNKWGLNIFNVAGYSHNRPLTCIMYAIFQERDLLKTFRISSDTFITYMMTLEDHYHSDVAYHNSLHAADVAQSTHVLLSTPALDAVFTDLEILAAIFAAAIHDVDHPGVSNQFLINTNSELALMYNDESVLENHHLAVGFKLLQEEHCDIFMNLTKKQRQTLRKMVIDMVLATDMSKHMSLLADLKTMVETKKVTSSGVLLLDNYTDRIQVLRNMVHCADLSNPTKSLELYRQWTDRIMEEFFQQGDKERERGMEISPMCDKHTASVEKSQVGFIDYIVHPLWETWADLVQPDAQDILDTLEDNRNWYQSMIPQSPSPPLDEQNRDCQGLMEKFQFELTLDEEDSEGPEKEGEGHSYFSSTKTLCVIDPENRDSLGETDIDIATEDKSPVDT
Chain of Cytochrome P450 1A2 (Homo sapiens) (P05177 whole entry, looked up): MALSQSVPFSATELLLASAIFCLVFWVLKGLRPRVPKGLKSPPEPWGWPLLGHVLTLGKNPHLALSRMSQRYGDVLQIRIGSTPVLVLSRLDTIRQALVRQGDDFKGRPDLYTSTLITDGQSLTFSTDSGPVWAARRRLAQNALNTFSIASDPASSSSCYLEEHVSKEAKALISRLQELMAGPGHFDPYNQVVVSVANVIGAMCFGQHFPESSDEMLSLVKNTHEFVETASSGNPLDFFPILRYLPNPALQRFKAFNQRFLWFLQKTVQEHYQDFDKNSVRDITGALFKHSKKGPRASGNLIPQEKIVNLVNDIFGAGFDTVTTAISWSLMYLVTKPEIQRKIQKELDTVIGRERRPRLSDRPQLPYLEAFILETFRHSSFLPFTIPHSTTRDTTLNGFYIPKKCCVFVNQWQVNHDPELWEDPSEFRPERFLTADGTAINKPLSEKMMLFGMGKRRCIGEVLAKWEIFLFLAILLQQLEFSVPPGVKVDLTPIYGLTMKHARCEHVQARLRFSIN
Chain of Lysosomal acid glucosylceramidase (Homo sapiens) (P04062 whole entry, looked up): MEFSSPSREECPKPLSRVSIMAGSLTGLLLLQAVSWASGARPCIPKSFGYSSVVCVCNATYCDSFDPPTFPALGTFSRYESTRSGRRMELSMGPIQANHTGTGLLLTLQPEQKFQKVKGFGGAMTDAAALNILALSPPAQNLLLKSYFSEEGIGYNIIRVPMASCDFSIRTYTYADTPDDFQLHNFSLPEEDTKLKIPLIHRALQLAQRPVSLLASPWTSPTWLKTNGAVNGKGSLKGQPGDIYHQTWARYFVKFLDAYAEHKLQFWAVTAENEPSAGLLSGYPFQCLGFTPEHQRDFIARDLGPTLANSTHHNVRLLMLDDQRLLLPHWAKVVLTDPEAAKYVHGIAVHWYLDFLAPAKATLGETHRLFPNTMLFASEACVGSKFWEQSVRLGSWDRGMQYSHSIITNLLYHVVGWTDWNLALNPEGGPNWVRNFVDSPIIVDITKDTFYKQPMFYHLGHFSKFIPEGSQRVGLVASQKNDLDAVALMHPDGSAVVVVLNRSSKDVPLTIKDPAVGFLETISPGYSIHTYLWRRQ
Chain of Glucocorticoid receptor (Homo sapiens) (P04150 whole entry, looked up): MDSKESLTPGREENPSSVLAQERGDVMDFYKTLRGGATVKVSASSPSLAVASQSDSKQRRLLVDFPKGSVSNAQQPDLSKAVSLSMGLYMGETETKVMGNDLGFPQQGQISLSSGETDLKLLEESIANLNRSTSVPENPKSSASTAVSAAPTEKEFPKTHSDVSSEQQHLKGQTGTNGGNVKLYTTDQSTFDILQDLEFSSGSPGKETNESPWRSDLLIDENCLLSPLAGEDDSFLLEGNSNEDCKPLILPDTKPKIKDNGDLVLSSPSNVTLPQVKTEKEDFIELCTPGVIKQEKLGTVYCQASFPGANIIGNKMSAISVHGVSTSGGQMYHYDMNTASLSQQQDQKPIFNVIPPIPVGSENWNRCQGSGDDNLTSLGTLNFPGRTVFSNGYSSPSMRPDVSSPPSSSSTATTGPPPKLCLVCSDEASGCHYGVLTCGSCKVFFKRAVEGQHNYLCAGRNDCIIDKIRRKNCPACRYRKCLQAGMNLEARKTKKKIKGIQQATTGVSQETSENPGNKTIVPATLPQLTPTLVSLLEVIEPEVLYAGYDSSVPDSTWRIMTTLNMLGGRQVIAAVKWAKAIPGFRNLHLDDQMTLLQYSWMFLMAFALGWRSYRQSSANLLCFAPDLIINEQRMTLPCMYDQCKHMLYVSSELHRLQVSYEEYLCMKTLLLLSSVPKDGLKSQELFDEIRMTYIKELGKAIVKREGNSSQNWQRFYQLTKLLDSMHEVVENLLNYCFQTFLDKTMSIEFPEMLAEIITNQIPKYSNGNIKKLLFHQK
Chain of Cytochrome P450 2C19 (Homo sapiens) (P33261 whole entry, looked up): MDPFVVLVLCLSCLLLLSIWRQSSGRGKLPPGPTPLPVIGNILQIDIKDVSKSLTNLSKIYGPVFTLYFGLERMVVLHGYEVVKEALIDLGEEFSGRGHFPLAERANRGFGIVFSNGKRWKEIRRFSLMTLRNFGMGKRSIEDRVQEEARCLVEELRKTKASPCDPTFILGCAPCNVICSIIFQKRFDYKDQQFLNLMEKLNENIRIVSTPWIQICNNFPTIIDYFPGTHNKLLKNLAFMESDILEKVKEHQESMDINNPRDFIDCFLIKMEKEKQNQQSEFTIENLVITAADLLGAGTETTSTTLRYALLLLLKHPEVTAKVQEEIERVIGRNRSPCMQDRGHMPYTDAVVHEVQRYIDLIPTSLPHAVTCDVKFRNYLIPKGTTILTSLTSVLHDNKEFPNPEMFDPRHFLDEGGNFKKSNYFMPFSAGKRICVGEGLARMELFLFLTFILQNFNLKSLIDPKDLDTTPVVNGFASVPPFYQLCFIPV

For the compound `N/N=C1/c2ccccc2N[C@H]1OC(=O)Nc1ccccc1`, the Potency was > 11.4 µM in test [1]; 0.501 µM (active) in test [3]; > 46 µM in test [5]; > 9.22 µM in [6]; 3.16 µM (active) in [9]. In addition, the activity change, negative = inhibition in [2] is -4.61%. In addition, the activity, negative = inhibition in test [4] is -9.98%. Further, the Potency result in test [7] and in test [8] was “inactive” in each case.

Regarding `Cc1cc2ccccc2c[n+]1CC(O)C[n+]1cc2ccccc2cc1C`, the Potency in test [1] was > 11.4 µM; in [5], > 46 µM; in test [6], > 9.22 µM; in test [9], 0.0251 µM (active). Further, the activity change, negative = inhibition in [2] is -5.85%. For the same compound, the Potency result in [3], in [7] and in [8] was “inactive” throughout. Moreover, the activity, negative = inhibition in [4] is 4.97%.

As to `O=[N+]([O-])c1ccc(CSCc2ccc(Cl)cc2)cc1`, the Potency in test [1] is > 11.4 µM; in test [3], 3.98 µM (active); in test [5], > 46 µM; in test [6] it was > 9.22 µM; in [10] it was 0.398 µM (active). Besides, the activity change, negative = inhibition in test [2] is -19.3%. Moreover, the activity, negative = inhibition in [4] was 11.6%. The Potency entry in test [7] and in test [8] was “inactive” each time.

For `Cc1ccc(S(=O)(=O)O[C@H]2C[C@@H](C(C)(C)C)CC[C@@H]2c2ccccc2)cc1`, the Potency in test [1] was > 11.4 µM; in test [5], > 46 µM; in [6] it was > 9.22 µM; in [10], 3.16 µM (active). Besides, the results for the activity change, negative = inhibition in test [2] and in test [3] were 7.67% and -22.8% [at 2.29 µM], respectively. For the same compound, the activity, negative = inhibition in [4] is 4.83%. Also, the Potency result in test [7] and in [8] was “inactive” throughout.

As to `O=C(O)/C(=C\c1ccncc1)c1cccc2ccccc12`, the Potency in test [1] was > 11.4 µM; in [3], 3.98 µM (active); in test [5] it was > 46 µM; in test [6], > 9.22 µM; in [10] it was 2.51 µM (active). Further, the activity change, negative = inhibition in test [2] was -1.57%. In addition, the activity, negative = inhibition in [4] is 7.21%. Besides, the Potency entry in test [7] and in [8] was “inactive” throughout.

On to `N=c1sc2ccccc2n1CCS` (tested in a mixture with another compound), for which the Potency in [1] is 4.5 µM (active); in [3], 1 µM (active); in [5], > 46 µM; in test [6], > 9.22 µM; in test [9], 0.316 µM (active); in [10], 1.58 µM (active). Besides, the activity change, negative = inhibition in [2] was 6.12%. Also, in test [4], the activity, negative = inhibition was -20%. Moreover, the Potency result in test [7], in test [8] and in test [11] was “inactive” each time.

Consider `Clc1ccc2c(NCCNC3CCCCC3)ccnc2c1`, for which the Potency in test [1] is > 11.4 µM; in test [5], > 46 µM; in test [6], > 9.22 µM; in [9], 3.16 µM (active). Besides, the activity change, negative = inhibition in test [2] is 5.59%; in test [3], -10.2% [at 2.29 µM]. In test [4], the activity, negative = inhibition was 3.49%. Besides, the Potency result in test [7] and in test [8] was “inactive” each time.

`Cn1ncc2c(Nc3cccc(Cl)c3)nc(Nc3cccc(Cl)c3)nc21`: the Potency in test [1] is 7.36 µM (active); in test [3], 3.98 µM (active); in test [5] it was > 46 µM; in test [6], > 9.22 µM. The activity change, negative = inhibition in [2] was -0.941%. Further, the activity, negative = inhibition in test [4] was 4.09%. Further, the Potency result in test [7], in [8] and in test [11] was “inactive” throughout.

As for `CC(C)c1cc(C(F)(F)F)nc(NNc2nc(C(C)C)cc(C(F)(F)F)n2)n1`, the Potency in test [1] was > 11.4 µM; in test [5], > 46 µM; in test [6] it was > 9.22 µM; in [12], 3.16 µM (active); in test [9] it was 0.126 µM (active); in [10], 2.51 µM (active). Besides, in [2], the activity change, negative = inhibition is -11.8%. In addition, the Potency result in [3], in test [7], in test [8] and in test [11] was “inactive” throughout.

Take `c1ccc2c(c1)-c1ccccc1C2N1CC2CCC(CC2)C1`: the Potency is > 11.4 µM in test [1], 0.501 µM (active) in test [3], > 46 µM in test [5] and > 9.22 µM in [6]. Moreover, in [2], the activity change, negative = inhibition was 22.5%. In addition, in test [4], the activity, negative = inhibition was 17.6%. Besides, the Potency entry in test [8] was “inactive”.

For the compound `O=[N+]([O-])c1ccc([C@@H](Nc2ccccc2)c2ccc3cccnc3c2O)cc1`, the Potency in test [1] was > 11.4 µM; in [5] it was > 46 µM; in [6], > 9.22 µM; in test [10], 3.98 µM (active). Also, the values for the activity change, negative = inhibition in test [2] and in test [3] were -13.7% and -21.3% [at 2.29 µM], respectively. In addition, the Potency entry in [7] and in test [8] was “inactive” throughout.

As for `C[C@H](CN(C)C)C(O)(c1ccccc1)c1ccccc1`, the Potency is > 11.4 µM in test [1], > 46 µM in [5] and > 9.22 µM in test [6]. The activity change, negative = inhibition in test [2] is -8.88%. Further, the Potency entry in test [3], in test [7], in [8] and in test [10] was “inactive” in each case. In addition, the activity, negative = inhibition in test [4] is 8.39%.

As for `O[C@H](C[C@@H]1CCCCN1)c1ccc2c(c1)oc1ccccc12`, the Potency in test [1] was > 11.4 µM; in test [5], > 46 µM; in [6], > 9.22 µM. Besides, the values for the activity change, negative = inhibition in [2] and in [3] were 6.24% and -10.4% [at 2.29 µM], respectively. Moreover, in test [4], the activity, negative = inhibition was 4%. Also, the Potency result in test [8] was “inactive”.

Take `Cc1nc2cnc(Oc3ccccc3)nc2n(CCc2ccccc2)c1=O`: the Potency was > 11.4 µM in test [1], 3.16 µM (active) in test [3], > 9.22 µM in test [5] and > 46 µM in test [6]. Besides, the activity change, negative = inhibition in test [2] is 17.9%. Besides, the activity, negative = inhibition in [4] is -2.9%. Also, the Potency result in test [7] and in test [11] was “inactive” throughout.

Consider `CC1(C)N=C(N)N=C(N)N1c1cccc(OCc2cccc([N+](=O)[O-])c2)c1`, for which the Potency is > 11.4 µM in test [1], 5.01 µM (active) in test [3], > 46 µM in test [5] and > 9.22 µM in [6]. In addition, the activity change, negative = inhibition in test [2] is -5.25%. For the same compound, the activity, negative = inhibition in [4] is -5.32%. The Potency entry in [7], in [8] and in [10] was “inactive” in each case.

The values are drawn from PubChem BioAssay (NCATS).
